These results are taken from PubChem BioAssay AID2061322 (National Center for Advancing Translational Sciences (NCATS), 2025).

Results filed as inconclusive are left out. Activity calls are given as the source filed them. Calls follow the shape of the dose curve; as a rule, active = well fitted inhibition curve with a large enough effect; inconclusive = small, poorly fitted or top-dose-only effect; inactive = flat fitted curve, though single readings scatter.

This assay can be described thus: Identification of antibody-drug conjugate (ADC) payloads which are substrates of ATP-binding cassette drug efflux transporters: ABCG2-HEK293-R5 cell line with Ko143. Particulars: ABCG2-HEK293-R5 with Ko143, CellTiter-Glo viability, 48 h. An excerpt: Antibody-drug conjugates (ADCs) feature an antibody recognizing a specific protein joined to a potent toxic payload. Numerous antibody-drug conjugates have received FDA approval; however, clinical resistance arises. Resistance mechanisms include decreased expression or mutation of the antibody target, impaired payload release, or increased expression of ATP-binding cassette (ABC) efflux transporters associated with multidrug resistance. We therefore sought to characterize the interaction of ABC multidrug transporters with ADC payloads. We performed a high-throughput screen with 27 common ADC payloads using cells lines expressing ABC transporters P-glycoprotein (P-gp, encoded by ABCB1) or ABCG2 (encoded by ABCG2). Confirmatory assays were also performed using cells transfected to express P-gp, ABCG2, or MRP1 (encoded by ABCC1). Several commonly used ADC payloads were substrates of P-gp, including calicheamicin gamma1, monomethyl auristatin E, DM1, and DM4. All the pyrrolobenzodiazepines tested - SJG136, SGD-1882, SG2057, and SG3199 - were substrates of P-gp, ABCG2, and MRP1. […] These findings highlight the risk of transporter-mediated resistance with certain ADC payloads and underscore the importance of selecting payloads that evade ABC transporter recognition in future ADC development.
HEK-293 cells were transfected with empty vector (pcDNA) or vector containing the human ABCB1 (MDR-19), ABCG2 (R-5), or ABCC1 gene (MRP1) and were maintained in EMEM with 2 mg/mL G418 added to maintain transporter expression. The HeLa derivative KB-3-1 and the P-gp overexpressing KB-8-5-11 subline were maintained in DMEM; KB-8-5-11 additionally received 100 ng/mL colchicine. H460 parental cells were obtained from the Division of Cancer Treatment and Diagnosis Tumor Repository, National Cancer Institute at Frederick, MD and were cultured in RPMI. The ABCG2 expressing subline H460 MX20 was generated by selecting H460 cells in 20 nM mitoxantrone. Media in all cases was supplemented with 10% FBS and 1% penicillin-streptomycin. […]
For `COc1cc2cc(C(=O)N3C[C@@H](CCl)c4c3cc(O)c3ccccc43)[nH]c2c(OC)c1OC`, the Potency is 15 nM (active).
For the compound `CC[C@H](C)[C@@H]([C@@H](CC(=O)N1CCC[C@H]1[C@H](OC)[C@@H](C)C(=O)N[C@H](C)[C@@H](O)c1ccccc1)OC)N(C)C(=O)[C@@H](NC(=O)[C@H](C(C)C)N(C)C)C(C)C`, the Potency is 16.9 nM (active).
The value for `COc1cc2cc(c1Cl)N(C)C(=O)C[C@H](OC(=O)[C@H](C)N(C)C(=O)CCC(C)(C)S)[C@]1(C)OC1[C@H](C)C1C[C@@](O)(NC(=O)O1)[C@H](OC)/C=C/C=C(\C)C2` (stereo partly drawn) was 1.7 nM (active).
